Test results reported in the supplement of paper PMC12045047.
A number with no mark means an inactive call.

What follows are compounds tested on primary human airway basal cells (HBEC, luciferase-transduced) (assay: proliferation (luciferase bioluminescence) Z score relative to plate mean; higher = more proliferation / more cells, active = 1.96 or more). Conditions: donor: 1; 0.5 µM; library: ENZO Libraries; 4 days.
Description: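 Primary human bronchial epithelial (airway basal) cells from two donors, lentivirally transduced with pHIV-Luc-ZsGreen, were seeded at 2000 cells/well in 384-well plates in FAD medium with ENZO or Prestwick library compounds and cultured for 4 days. Luciferin was then added and bioluminescence was read as a measure of cell number. Relative light units were converted to Z scores against the plate, and the mean of triplicate wells is reported.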

SMILES | proliferation
CCCCC[C@H](CC(=O)NO)C(=O)N[C@H](C(=O)N1CCC[C@H]1CO)C(C)C [Actinonin] | -0.508
CC(C)c1cc(/C=C(\C#N)C(=O)NCCCc2ccccc2)cc(C(C)C)c1O | -0.208
Nc1ccccc1NC(=O)CCCCCCC(=O)Nc1ccccc1 | 0.133
C[C@]1(Cn2ccnn2)[C@H](C(=O)O)N2C(=O)C[C@H]2S1(=O)=O [Tazobactam] | 0.216
O=C1Nc2ccccc2/C1=C1/Nc2ccccc2C1=O [Indirubin] | -0.759
Cc1ccc(S(=O)(=O)N[C@@H](Cc2ccccc2)C(=O)CCl)cc1 | -0.621
O=c1ncccn1[C@@H]1O[C@H](CO)[C@@H](O)[C@H]1O [Zebularine] | -0.238
COc1cccc(-c2cc(=O)c3ccccc3o2)c1N | 2.9 (active)
C[C@H](CS)C(=O)N1CCC[C@H]1C(=O)O [Captopril] | -0.424
O=C(O)CCCc1ccccc1 | -0.468
O=C(O)c1ccc2nc(-c3ccccc3)c(-c3ccccc3)nc2c1 | -0.199
Cn1cnc2nc(NCCO)nc(NCc3ccccc3)c21 [Iso-olomoucine] | 0.048
CC1(C)C[C@@H]1C(=O)N/C(=C\CCCCSC[C@H](N)C(=O)O)C(=O)O [Cilastatin] | -0.499
CCCCCCCCCCCCC/C=C/[C@@H](O)[C@@H](N)CO [D-erythro-Sphingosine] | -0.0291
CC(C)CC(=O)N[C@H](C(=O)N[C@H](C(=O)N[C@@H](CC(C)C)[C@@H](O)CC(=O)N[C@@H](C)C(=O)N[C@@H](CC(C)C)[C@@H](O)CC(=O)O)C(C)C)C(C)C [Pepstatin A] | 0.161
C=C1C(=O)O[C@@H](CCC)[C@@H]1C(=O)O [Butyrolactone 3] | -0.342
COc1cc2nc(N3CCCN(C)CC3)nc(NC3CCN(Cc4ccccc4)CC3)c2cc1OC | -0.123
Oc1c2ccccc2c2c3c(cccc13)N=N2 | 0.134
NCC1CCC(C(=O)N[C@@H](Cc2ccccc2)C(=O)Nc2ccc(CC(=O)O)cc2)CC1 (stereo not given in full) | 0.228
O=C(NCCCCN1CCOCC1)c1cc2ccccc2o1 | -0.215

Same assay, conditions: donor: 1; 5 µM; library: ENZO Libraries; 4 days

SMILES | proliferation
CCCCC[C@H](CC(=O)NO)C(=O)N[C@H](C(=O)N1CCC[C@H]1CO)C(C)C [Actinonin] | -0.446
CC(C)c1cc(/C=C(\C#N)C(=O)NCCCc2ccccc2)cc(C(C)C)c1O | -0.405
Nc1ccccc1NC(=O)CCCCCCC(=O)Nc1ccccc1 | 0.0632
C[C@]1(Cn2ccnn2)[C@H](C(=O)O)N2C(=O)C[C@H]2S1(=O)=O [Tazobactam] | 0.201
O=C1Nc2ccccc2/C1=C1/Nc2ccccc2C1=O [Indirubin] | -1.2
Cc1ccc(S(=O)(=O)N[C@@H](Cc2ccccc2)C(=O)CCl)cc1 | -0.67
O=c1ncccn1[C@@H]1O[C@H](CO)[C@@H](O)[C@H]1O [Zebularine] | 0.0287
COc1cccc(-c2cc(=O)c3ccccc3o2)c1N | 2.39 (active)
C[C@H](CS)C(=O)N1CCC[C@H]1C(=O)O [Captopril] | -0.0768
O=C(O)CCCc1ccccc1 | -0.326
O=C(O)c1ccc2nc(-c3ccccc3)c(-c3ccccc3)nc2c1 | -0.68
Cn1cnc2nc(NCCO)nc(NCc3ccccc3)c21 [Iso-olomoucine] | 0.096
CC1(C)C[C@@H]1C(=O)N/C(=C\CCCCSC[C@H](N)C(=O)O)C(=O)O [Cilastatin] | -0.038
CCCCCCCCCCCCC/C=C/[C@@H](O)[C@@H](N)CO [D-erythro-Sphingosine] | 0.187
CC(C)CC(=O)N[C@H](C(=O)N[C@H](C(=O)N[C@@H](CC(C)C)[C@@H](O)CC(=O)N[C@@H](C)C(=O)N[C@@H](CC(C)C)[C@@H](O)CC(=O)O)C(C)C)C(C)C [Pepstatin A] | 0.196
C=C1C(=O)O[C@@H](CCC)[C@@H]1C(=O)O [Butyrolactone 3] | 0.149
COc1cc2nc(N3CCCN(C)CC3)nc(NC3CCN(Cc4ccccc4)CC3)c2cc1OC | -0.996
Oc1c2ccccc2c2c3c(cccc13)N=N2 | -0.168
NCC1CCC(C(=O)N[C@@H](Cc2ccccc2)C(=O)Nc2ccc(CC(=O)O)cc2)CC1 (stereo not given in full) | 0.079
O=C(NCCCCN1CCOCC1)c1cc2ccccc2o1 | -0.00355
